High-throughput results from PubChem BioAssay.
Hits are enriched below; roughly 3.7% of the tested compounds scored in any of these assays.
FEN1 inhibitor – inhibitors of human flap endonuclease 1. P39748. Potency, µM (top dose mostly 114 µM), hits mostly inhibitors. actives 0.35% (n = 390,000). Recombinant FEN1 flap cleavage, fluorescence, 15 min; further: nearly all actives have a fitted effect of over 65% in size
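Read-out was taken twice, immediately and after 15 min, following addition of 50 nM substrate to 10 nM FEN1 that had sat with test compound for 15 min at room temperature. Curves came from a four-parameter Hill model.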
TCR act – activators of T cell receptors. 330,000 tested, under 10 active. Potency, µM (top dose mostly 9.22 µM), hits mostly activators. primary human leukocytes, anti-CD3, IL-2 HTRF, 48 h
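Readout: HTRF IL-2, Eu-cryptate/d2 antibody pair, 320nm excitation, 665nm emission. Stimulus: a-CD3 beads, no co-stimulation. Cells: primary human leukocytes. Exposure: 48 hr with compound.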
WRN inhibitor – inhibitors of human WRN helicase; Q14191; WRN helicase unwinding, fluorescent forked duplex, kinetic; Potency, µM (doses to about 114 µM), usual class: inhibitors; actives 0.46% (n = 360,000); AID 651768; further: nearly all actives have a fitted effect of over 55% in size
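Fluorescence dequenching readout, ex 525 nm/em 598 nm, kinetic mode: forked duplex DNA (100 nM final) with adjacent fluorophore and quencher unwound by WRN (20 nM final) with 2 mM ATP. Compound preincubation 15 min, room temperature.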
PLK1 PBD block – PLK1 (human) polo-box domain binding inhibition. Potency, µM, actives largely listed as inhibitors. actives 2.8% (n = 360,000). Plk1 PBD binding of FITC phosphopeptide, fluorescence polarization; further: series mostly up to about 57 µM; nearly all actives have a fitted effect of over 65% in size
Target sequence (P53350 whole entry, looked up, the tested form may be a part): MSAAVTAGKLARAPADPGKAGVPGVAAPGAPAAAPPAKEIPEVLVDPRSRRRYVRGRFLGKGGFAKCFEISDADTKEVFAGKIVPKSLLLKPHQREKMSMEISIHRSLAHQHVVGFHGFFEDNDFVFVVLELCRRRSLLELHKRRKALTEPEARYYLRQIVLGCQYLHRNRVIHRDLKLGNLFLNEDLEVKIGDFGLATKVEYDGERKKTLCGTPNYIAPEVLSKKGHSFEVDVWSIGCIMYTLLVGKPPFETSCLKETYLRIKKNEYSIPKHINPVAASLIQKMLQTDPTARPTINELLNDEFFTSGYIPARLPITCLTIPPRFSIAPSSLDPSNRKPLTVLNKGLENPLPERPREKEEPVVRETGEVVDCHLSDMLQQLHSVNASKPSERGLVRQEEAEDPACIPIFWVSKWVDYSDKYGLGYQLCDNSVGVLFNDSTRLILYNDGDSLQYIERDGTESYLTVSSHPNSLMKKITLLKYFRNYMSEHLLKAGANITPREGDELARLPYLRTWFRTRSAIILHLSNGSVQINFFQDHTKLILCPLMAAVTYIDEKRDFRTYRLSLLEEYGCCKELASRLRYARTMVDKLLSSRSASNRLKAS
PI5P4Ka inh – PI5P4K alpha (human) kinase inhibition; max response, %; AID 652105; actives 1.2% (n = 330,000); PI5P4Kalpha enzyme, ADP-Glo luminescence, 60 min; hits give low values; active means max response of -50% or lower; inconclusive means between -30% and -50%; inactive means -30% or higher; further: value at the top dose of about 77 µM
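Quantitative HTS of the MLSMR library against PI5P4Kalpha with substrate. ATP added last at 5 microM final; room temperature, 60 minutes. Remaining ATP depleted, ADP converted and read as luminescence.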
VDR inh – inhibitors of human vitamin D receptor | P11473 | VDR-SRC2-3 peptide fluorescence polarization, 2 h | Potency, µM, hits mostly inhibitors | AID 504847 | actives 0.93% (n = 400,000)
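Signal is fluorescence polarization, reporting how far test compounds block the interaction of VDR with the SRC2-3 coregulator peptide after a 2 h room-temperature incubation.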
Each line names hits and unclear results; the compound was inactive in the other large screens; ! = a repeat was not active. Unless noted, the call rests on the fitted dose curve; in most records, active means well fitted curve in the direction sought with a large enough effect; inconclusive means small, poorly fitted or top-dose-only effect, or another doubt; inactive means no such curve, though single readings can be large; an effect the other way counts as inactive or inconclusive.

O=C1COc2ccc(C(=O)CCl)cc2N1	PLK1 PBD block 1.9µM
O=C(Nc1ccc2c(c1)OC1(CCCC1)O2)C1CC1	PLK1 PBD block 27µM (no result: PI5P4Ka inh)
O=C(Cc1ccc(Cl)cc1)Nc1cccc(S(=O)(=O)Nc2ccccc2F)c1	none
CN(C)c1ccc(/C=C/c2ccnc3c(-c4ccccc4)cccc23)cc1	none (no result: TCR act, WRN inhibitor, PLK1 PBD block, PI5P4Ka inh, VDR inh)
Cc1ccccc1Cn1c(=O)n(Cc2ccc3c(c2)OCO3)c(=O)c2oc3ccccc3c21	none (no result: TCR act, WRN inhibitor, PLK1 PBD block, PI5P4Ka inh)
CC(=O)c1ccc(S(=O)(=O)NCC(=O)NC(c2nc3ccccc3[nH]2)C(C)C)cc1 (configuration not stated)	PLK1 PBD block 18.9µM, VDR inh inconclusive
COc1ccc(N2CCN(S(=O)(=O)c3ccc(-c4cc(C(F)(F)F)on4)s3)CC2)cc1	none (no result: TCR act, WRN inhibitor, PLK1 PBD block, PI5P4Ka inh)
Cc1ccc(S(=O)(=O)N2CCN(c3nc(-c4cncs4)nc4ccccc34)CC2)cc1	none (no result: TCR act, WRN inhibitor, PLK1 PBD block, PI5P4Ka inh)
CN(C(=O)COC(=O)c1ccccc1C(=O)N(C)c1ccccc1)c1ccccc1	none
COc1cccc(NC(=O)C2CCN(S(=O)(=O)c3ccc4c(c3)NC(=O)CO4)CC2)c1	PLK1 PBD block 21µM, VDR inh inconclusive
Nc1ccccc1O	none
CCCOc1ccc(CCC(=O)N/N=C/c2ccco2)cc1	none
CN(CC(=O)Nc1ccccc1Cl)C(=O)COC(=O)CSc1ccc(F)cc1	none
CCCn1c(SCC(=O)c2ccc(CC)cc2)n[nH]c1=O	PLK1 PBD block 8.44µM
N#CC1=C(N)Oc2cc(O)c(Cl)cc2C1c1ccccc1F (configuration not stated)	PI5P4Ka inh -64
COc1ccccc1N1CCN(CCn2c(=O)c3c(c4ccccc4n3C)n(C)c2=O)CC1	VDR inh 45µM! (no result: FEN1 inhibitor, TCR act, WRN inhibitor, PLK1 PBD block, PI5P4Ka inh)
CCOc1ccc(NC(=O)CCNS(=O)(=O)c2ccc3c(c2)CCCC(=O)N3)cc1	none (no result: TCR act, WRN inhibitor, PLK1 PBD block, PI5P4Ka inh)
Brc1ccc(-c2csc(NC3=NCCCCC3)n2)cc1	none
Cc1ccc2nc(SCc3nc(-c4ccccc4C)no3)[nH]c2c1	none (no result: TCR act, WRN inhibitor, PLK1 PBD block, PI5P4Ka inh)
NC(=O)c1c(NC(=O)c2ccncc2)sc2c1CCCC2	none
Cc1ccc(C2C(C#N)=C(N)SC(N)=C2C#N)cc1	PI5P4Ka inh -85
Cc1ccc(NC(=O)c2cc(=O)n(Cc3ccccc3)c(=O)[nH]2)cc1C	PLK1 PBD block 24µM, VDR inh inconclusive
Cc1ccc(CNC(=O)c2cc(-c3ccc(Cl)cc3)on2)cc1	none (no result: TCR act, WRN inhibitor, PLK1 PBD block, PI5P4Ka inh)
O=C(COc1cccc2ccccc12)Nc1cc(Cl)ccc1C(=O)O	WRN inhibitor inconclusive, PLK1 PBD block 21µM, PI5P4Ka inh inconclusive (no result: TCR act)
Cc1cc(C)nc(NC2=NCCN2C(=O)NC2CCCCC2)n1	PLK1 PBD block 7.5µM, PI5P4Ka inh inconclusive
O=C(/C=C/c1cccs1)NC1CCCC1	none
C=CCn1c(CNc2ccccc2)nnc1SCC(=O)N/N=C/c1ccc(O)cc1O	PLK1 PBD block 27µM
O=C1/C(=C/c2cccs2)Cc2ccccc21	none
CC(C)C1=Nc2cccc3cccc(c23)N1	PLK1 PBD block 9.5µM
CCCn1c(SCC(=O)NC(=O)NC(C)(C)C)n[nH]c1=O	PLK1 PBD block 26.7µM
CCOC(=O)C1(Cc2ccccc2)CCCN(C(=O)c2cnn(CC)c2)C1 (configuration not stated)	PLK1 PBD block 24µM
CCc1ccc(S(=O)(=O)Nc2cccc(-c3ccc(N4CCCCC4)nn3)c2)s1	none (no result: TCR act, WRN inhibitor, PLK1 PBD block, PI5P4Ka inh)
CC/C=C\C/C=C\C/C=C\C/C=C\C/C=C\C/C=C\CCC(N)=O	none (no result: FEN1 inhibitor, TCR act, WRN inhibitor, PLK1 PBD block, PI5P4Ka inh)
CCC(CC)C(=O)Nc1nnc2n1CCS2	none (no result: TCR act, WRN inhibitor, PLK1 PBD block, PI5P4Ka inh)
O=C(OCC12CC3CC(CC(C3)C1)C2)c1ccc(NCc2cc(O)ccc2O)cc1	FEN1 inhibitor inconclusive, PI5P4Ka inh inconclusive
c1ccc(CN2CCN(C(c3ccccc3)c3ccccc3)CC2)cc1	none (no result: TCR act)
CC(C)Nc1nc(NC(C)C)nc(NS(=O)(=O)c2ccc(N)cc2)n1	none
O=C(CSc1nc(-c2ccccc2)ns1)NCC1CCCO1 (configuration not stated)	PLK1 PBD block 15µM
COc1cc2c(NC3CCN(C)CC3)nc(N3CCCN(C)CC3)nc2cc1OCCCCCC(N)=O	none (no result: TCR act, WRN inhibitor, PLK1 PBD block, PI5P4Ka inh, VDR inh)
N#CC1=C(N)Oc2n[nH]c(-c3cccs3)c2C1c1cccs1 (configuration not stated)	PLK1 PBD block 24µM, PI5P4Ka inh -53
Cn1cc(Br)c(C(=O)N2CCN(c3cccc(Cl)c3)CC2)n1	none
O=C(NC(=S)Nc1cccnc1Cl)c1ccco1	PLK1 PBD block 27µM, PI5P4Ka inh inconclusive
Cc1cnc(CNc2ccnc(-c3ccc(C(=O)N(C)C)cc3)n2)cn1	none (no result: FEN1 inhibitor, TCR act, WRN inhibitor, PLK1 PBD block, PI5P4Ka inh)
Cc1c(CCCC(=O)O)sc(N)c1C(=O)c1cccc(C(F)(F)F)c1	VDR inh 89µM (no result: WRN inhibitor, PLK1 PBD block, PI5P4Ka inh)
CCOC(=O)c1sc(=S)n(-c2ccccc2)c1N	none
COCCCCOc1cc2nc(N3CCCN(C)CC3)nc(NC3CCN(C)CC3)c2cc1OC	FEN1 inhibitor 44.7µM (no result: TCR act, WRN inhibitor, PLK1 PBD block, PI5P4Ka inh, VDR inh)
COC/C=C/C1=CC2=CC(=O)C(C)(OC(=O)c3cnc4ccccc4n3)C(=O)C2=CN1c1ccccc1 (configuration not stated)	PI5P4Ka inh -69
CCOC(=O)N1CCN(C(=O)CSc2nc(-c3cccc(C)c3)ns2)CC1	PLK1 PBD block 6.7µM, PI5P4Ka inh inconclusive, VDR inh inconclusive (no result: TCR act)
CC1CCN(c2nc(-c3ccco3)c3c(c2C#N)CC(C)(C)OC3)CC1	PLK1 PBD block inconclusive, PI5P4Ka inh inconclusive, VDR inh 50µM
CCOC(=O)CSc1nc(-c2ccc(OC)cc2)ns1	PLK1 PBD block 11µM
CCOC(=O)C(Cc1ccc(NC(=O)/C(=C/c2ccc(OC(C)=O)cc2)NC(C)=O)cc1)N1C(=O)c2ccccc2C1=O (configuration not stated)	PLK1 PBD block 27µM
Oc1ccc(N=Nc2ccc3c(c2)OCCO3)c2cccnc12	PLK1 PBD block 27µM, PI5P4Ka inh inconclusive
Cc1cc(C(F)(F)F)c(C#N)c(N2CCOCC2)n1	PLK1 PBD block 3.4µM, PI5P4Ka inh inconclusive, VDR inh inconclusive
CCCc1nn2c(=O)cc(COc3ccc(/C=C(\C#N)C(=O)Nc4ccccc4)cc3)nc2s1	none (no result: TCR act, WRN inhibitor, PLK1 PBD block, PI5P4Ka inh)
O=c1[nH]c(=S)[nH]nc1Cc1ccc(Cl)c(Cl)c1	PI5P4Ka inh -76
